# Screens: PubChem, several laboratories
# Hits are enriched below; roughly 5.3% of the tested compounds scored in any of these assays.
# HIF act: HIF pathway transcriptional activation; U2OS HRE-luciferase reporter, luminescence; normalized: DMSO 0%, desferrioxamine 100%; activation, % at 7.5 µM (by protocol); hit rate 0.32% among 300,000;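 active = mean activation of at least 10% of the iron chelator positive control signal, with at least half of replicates also reaching 10%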
# SUMO Mot1 rescue: inhibitors of SUMOylation pathway: yeast Mot1-301 growth rescue; S. cerevisiae Mot1-301 growth rescue, ATP luminescence, 38.5C; percent above DMSO median, 100 means doubled; growth rescue, % at 18.8 µM; hit rate 1% among 320,000; AID 2716;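 active = every valid replicate shows activation above 250% relative to neutral control wells; inactive = the rest, any valid replicate at or below 250%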;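 also: OY570 slx delta 5 strain wells were the positive control but not used for scaling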
# ALR inh: human ALR oxidase inhibition via reduced H2O2. hit rate 3.8% among 290,000. purified ALR, DTT oxidation, H2O2 HRP-luminol luminescence. P55789. AID 485317. inhibition, % (concentration not given with the values);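 active = mean replicate inhibition above about 79%, with every replicate also reaching it, limit read from the data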
# Target sequence (P55789 whole entry, looked up): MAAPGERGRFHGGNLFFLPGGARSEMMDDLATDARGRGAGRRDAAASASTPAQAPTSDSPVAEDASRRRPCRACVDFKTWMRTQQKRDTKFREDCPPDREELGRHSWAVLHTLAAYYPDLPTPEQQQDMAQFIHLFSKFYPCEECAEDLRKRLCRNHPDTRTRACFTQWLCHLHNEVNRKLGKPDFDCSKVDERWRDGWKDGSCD
# M18AAP inhibitor: PfM18AAP enzyme inhibition | hit rate 1.2% among 290,000 | recombinant PfM18AAP, H-Glu-NHMec fluorogenic cleavage | inhibition, % at 7.35 µM;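 active = inhibition above the campaign mean inhibition over all tested compounds plus 3 SD, cut at about 28% in these data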;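 also: 0% = plate median of test compound wells and 100% = 2 mM ZnCl2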
# Mot1 SUMO dose: yeast SUMO pathway inhibition in dose response | shares compounds with SUMO Mot1 rescue | S. cerevisiae Mot1-301 galactose growth, ATP luminescence, 24 h; -100 = growth of slx-deleted rescue strain | growth activity, percent, % at 42 µM | 2,300 tested, under 10 active | AID 493004;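 active = Signal drops as the depositor expects, and the fitted half-maximal dose is no more than ten times the top valid tested dose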;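 also: more negative values mean stronger growth rescue toward the control strain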
# Numbers without * were called inactive; u = inconclusive; x = no result shown; + = active, no number; [ ] = another dose, or the depositor's remark.
SMILES,HIF act,SUMO Mot1 rescue,ALR inh,M18AAP inhibitor,Mot1 SUMO dose
CCCC(O)(CCC)C(=O)NNc1ccc(C)cc1,0,643*,69,-4,0
NC1=NC2(CCCC2)N=C(Nc2ccccc2)N1,0,722*,x,1,0
CCCC(=O)NC(C)c1nc2ccccc2[nH]1 (stereo not given),0,595*,-18,2,1
COc1ccccc1/C=N/NC(=O)c1nnn(-c2nonc2N)c1-c1cccs1,3,-6,-12,4,x
Cc1c(=O)n(OCc2ccccn2)c2ccccc2[n+]1[O-],0,946*,-20,16,0
CC(=O)Nc1cccc2c1C(=O)N(c1ccccc1C)C2=O,0,518*,2,-1,-1
O=C(NCCc1ccccc1)C1CC(=O)N(CCc2ccccc2)C1 (stereo not given),0,21,-12,-8,x
O=c1[nH]cnc2cc(Cl)ccc12,0,+,-9,-6,0[21 µM]
Cc1occc1C(=O)NNC(=S)Nc1ccccc1,2,166,38,15,x
COC(=O)CSc1nc(Cc2ccccc2)nc2ccccc12,0,x,u,5,x
O=C(CSC1=Nc2ccccc2C2CC=NN12)Nc1ccc(F)cc1Cl (stereo not given),0,39,74,4,x
NC(=O)CC(NC(=O)Cc1ccc(Cl)cc1)c1ccc(NCCN2CCOCC2)c([N+](=O)[O-])c1 (stereo not given),-2,-7,3,1,x
CC1CC(C)CN(C(=O)c2cc3c(s2)CCC3)C1 (stereo not given),1,6,x,-2,x
Cc1ccc(NC(=S)N2CCN(Cc3ccc4c(c3)OCO4)CC2)c(C)c1,1,378*,18,1,0
COc1ccccc1N1C(=O)c2ccccc2NC1C(OC)OC (stereo not given),0,+,-6,4,0
O=C1CN(C(=O)COC(=O)c2cccc(S(=O)(=O)NCc3ccccc3)c2)c2ccccc2N1,-2,554*,-3,5,1
Cc1ccc(Cl)cc1N1CCN(C(=O)c2noc(C)c2[N+](=O)[O-])CC1,1,x,9,2,x
COc1ccccc1N1CCN(C(=O)c2sc3ncnc(N4CCN(c5ccccn5)CC4)c3c2C)CC1,-1,442*,2,2,0
N#C/C(=C\Nc1ccc2c(c1)OCCO2)c1nc2ccccc2[nH]1,3,935*,3,2,-1
CCSc1ncnc2c1sc1nc3c(cc12)COC(C)(C)C3,2,-12,-6,7,x
CCCOC(=O)c1c(-c2ccc(OC)cc2)oc2ccc(-c3ccc(OC)nc3)cc12,0,633*,2,0,0
COCCn1c(SCC(=O)NNC(=O)c2ccccc2)nc2ccccc2c1=O,0,-16,x,0,x
CSc1cc(C)c(OCC(=O)Nc2c(C)nn(C)c2C)c(C)c1,1,385*,x,-2,0
COCCN1C(=O)C(=O)/C(=C(/O)c2ccc(S(=O)(=O)N3CCOCC3)cc2)C1c1cccc(OC)c1 (stereo not given),0,2,1,-1,x
O=C(NCC(c1cccs1)N1CCOCC1)c1ccc(Cl)c([N+](=O)[O-])c1 (stereo not given),0,-6,-1,5,x
SMILES,HIF act,SUMO Mot1 rescue,ALR inh,M18AAP inhibitor,Mot1 SUMO dose
Cc1noc(C)c1S(=O)(=O)Nc1ccc2c(c1)C(=O)N([C@H](C)CO)C[C@@H](C)[C@@H](CN(C)Cc1ccc3c(c1)OCO3)O2,x,-18,x,x,x
O=C1c2ccccc2C(=O)N1CCc1csc(-c2cccc(F)c2)n1,1,634,0,-18,x
COc1cc(C)c(CN2CCN(S(=O)(=O)c3ccc(Cl)s3)CC2)cc1OC,x,7,x,x,x
O=C(N/N=C/c1coc2ccc(Cl)cc2c1=O)c1ccncc1,0,-22,-4,26,x
Clc1cccc(-c2ccc(CNCCCN3CCOCC3)o2)c1,0,1,-2,-7,x
Cc1ccc(NC(=S)NNC(=O)c2ccc(N3CCOCC3)c([N+](=O)[O-])c2)cc1C,0,366*,23,7,0
CCOC(=O)C1(Cc2cccc(Cl)c2)CCCN(C(=O)CCOC)C1 (stereo not given),1,389*,-2,8,0
O=S(=O)(NC12CC3CC(CC(C3)C1)C2)c1ccc(F)cc1,2,150,-5,2,x
COc1ccc(S(=O)(=O)n2nc(-c3ccc(Cl)cc3)cc2N)cc1OC,0,388*,4,8,0
CCN1CSC(=S)N(Cc2ccc(OC)cc2)C1,0,+,12,7,0
CCSc1nnc(C)c2ccccc12,0,23,-5,3,x
COc1ccc(/C=N/NC(=O)CCC(=O)Nc2ccccc2)cc1OC,0,795*,-18,-4,1
CCN(CC)C(=O)Cn1cc(S(=O)(=O)CC(=O)NCCc2ccc(OC)c(OC)c2)c2ccccc21,0,384*,-15,1,-1
Cc1ccc2[nH]c(=O)c3cc(C(=O)NC(C)C)sc3c2c1,-3,228,7,-5,x
CCC(C)(C)C1CCc2[nH]nc(C(=O)NC(C)C)c2C1 (stereo not given),x,10,1,x,x
Cc1coc2c1c(C)cc1oc(=O)c(CC(=O)NCCCN3CCCC3=O)c(C)c12,0,6,-15,11,x
COc1cc2c(=O)n(-c3ccc(C)cc3)c(=O)n(CC(=O)c3ccc4c(c3)OCO4)c2cc1OC,1,694*,6,7,0
Cc1ccc(C(=O)NNc2ncnc3c2cnn3C)cc1,0,+,24,17,0
CNC(=O)Nc1cc(NC(=O)NC)cc(C(F)(F)F)c1,0,586*,-2,-5,0
COc1cc(/C=N/N(c2ccccc2)c2ccccc2)ccc1O,-1,-10,x,13,x
Cc1ccccc1C(=O)/C=C1\NC(=O)CS1,-1,368*,7,4,-1[21 µM]
CCOC(=O)N1CCC(NS(=O)(=O)c2ccc(C)c(Cl)c2)CC1,1,559*,-8,-12,0
Cc1c(C(=O)NC(C)C)oc2c1-c1[nH]ncc1CC2,0,+,-48,3,0
CC1C(=O)N2CCCc3cc(NC(=O)c4ccccc4C(F)(F)F)cc1c32 (stereo not given),-49,7,-9,x,x
Cc1cc(Cl)c2oc(C(=O)NCC(C)(C)N3CCOCC3)c(C)c2c1,1,9,0,-8,x
O=C(Cc1ccccc1)Nc1ccc2c(c1)CCC2,4,3,-7,4,x
CCCCN(C/C=C/c1ccccc1OC)Cc1ccccc1,0,529*,-3,3,0
CCOC(=O)C1CCCN(C(=O)c2cccc(S(=O)(=O)N(Cc3ccccc3)c3ccccc3OC)c2)C1 (stereo not given),0,-4,-6,x,x
